Results on one sequence are retold here after paper PMC7862700, “An all-to-all approach to the identification of sequence-specific readers for epigenetic DNA modifications on cytosine”.

Common to all, as to assay: DAPPL (digital affinity profiling via proximity ligation, sequencing); 10 mM Tris-HCl pH 7.5, 50 mM NaCl, 1 mM DTT, 4% glycerol, room temperature, 30 min; GST-TFs on glutathione beads, 16-mer random dsDNA library, 0.1% formaldehyde crosslink after washing; high values mean tight binding
The target of experiment [1] is T1, FEV (Homo sapiens, UniProt Q99581 1-238).
T1 sequence: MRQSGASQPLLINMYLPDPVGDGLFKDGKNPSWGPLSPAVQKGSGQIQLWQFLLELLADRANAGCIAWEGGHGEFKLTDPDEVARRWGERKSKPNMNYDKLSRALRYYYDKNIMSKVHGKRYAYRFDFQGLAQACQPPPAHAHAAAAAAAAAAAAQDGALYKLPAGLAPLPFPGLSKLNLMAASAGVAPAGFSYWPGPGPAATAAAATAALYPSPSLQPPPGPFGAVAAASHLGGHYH
Conditions: protein: recombinant; tags: N-terminal GST; dsDNA, one strand shown. Put shortly: (§1)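 Human transcription factors fused to GST were expressed in yeast, captured on glutathione beads, given DNA barcodes and pooled with a GST-only negative control. Pools were incubated with 200 nmole of a 16-mer random double-stranded DNA library in Tris/NaCl/DTT/glycerol buffer at room temperature for 30 min. They were then washed, crosslinked with 0.1% formaldehyde, proximity-ligated (BsaI/T4 ligase, 1 h, 37 °C), PCR-amplified and sequenced on an Illumina NextSeq500. Binding signal is each 6-mer's read frequency for a factor divided by its frequency for the GST control.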

The target in experiment [2] is ETV5 (Homo sapiens, UniProt P41161 1-510). Conditions: protein: recombinant; tags: N-terminal GST; dsDNA, one strand shown. The method, boiled down: as §1
Experiment [3] addresses HSF1 (Homo sapiens, UniProt Q00613 1-529). Conditions: protein: recombinant; tags: N-terminal GST; chain copies: 3; dsDNA, one strand shown. The method, boiled down:
as §1

The target in experiment [4] is T2, SPIC (Homo sapiens, UniProt Q8N5J4 1-248).
T2 sequence: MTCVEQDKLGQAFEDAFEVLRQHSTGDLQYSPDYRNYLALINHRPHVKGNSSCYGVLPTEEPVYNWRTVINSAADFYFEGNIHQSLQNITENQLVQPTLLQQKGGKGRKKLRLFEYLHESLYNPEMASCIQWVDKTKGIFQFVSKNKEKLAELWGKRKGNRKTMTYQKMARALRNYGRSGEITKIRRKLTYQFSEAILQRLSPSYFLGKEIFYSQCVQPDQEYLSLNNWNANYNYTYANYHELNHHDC
The settings on record: protein: recombinant; tags: N-terminal GST; dsDNA, one strand shown. Put shortly:
as §1

Experiment [5] concerns the target ELF4 (Homo sapiens, UniProt Q99607 1-663). Conditions: protein: recombinant; tags: N-terminal GST; dsDNA, one strand shown. The method, boiled down: as §1
Experiment [6] concerns the target T3, ELK4 (Homo sapiens, UniProt P28324-2 1-405).
T3 sequence: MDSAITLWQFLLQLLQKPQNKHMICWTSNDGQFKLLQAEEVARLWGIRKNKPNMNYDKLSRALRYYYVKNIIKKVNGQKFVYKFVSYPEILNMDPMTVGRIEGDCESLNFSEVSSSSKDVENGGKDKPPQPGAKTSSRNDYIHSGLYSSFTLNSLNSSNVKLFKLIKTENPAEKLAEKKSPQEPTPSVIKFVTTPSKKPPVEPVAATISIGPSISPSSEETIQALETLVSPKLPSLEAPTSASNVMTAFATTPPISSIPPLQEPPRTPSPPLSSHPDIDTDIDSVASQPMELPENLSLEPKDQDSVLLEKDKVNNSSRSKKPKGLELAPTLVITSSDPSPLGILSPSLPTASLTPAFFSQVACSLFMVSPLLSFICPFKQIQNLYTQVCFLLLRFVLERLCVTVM
Conditions: protein: recombinant; tags: N-terminal GST; dsDNA, one strand shown. Put shortly: as §1

The target of experiment [7] is T4, ETV2 (Homo sapiens, UniProt O00321 1-342).
T4 sequence: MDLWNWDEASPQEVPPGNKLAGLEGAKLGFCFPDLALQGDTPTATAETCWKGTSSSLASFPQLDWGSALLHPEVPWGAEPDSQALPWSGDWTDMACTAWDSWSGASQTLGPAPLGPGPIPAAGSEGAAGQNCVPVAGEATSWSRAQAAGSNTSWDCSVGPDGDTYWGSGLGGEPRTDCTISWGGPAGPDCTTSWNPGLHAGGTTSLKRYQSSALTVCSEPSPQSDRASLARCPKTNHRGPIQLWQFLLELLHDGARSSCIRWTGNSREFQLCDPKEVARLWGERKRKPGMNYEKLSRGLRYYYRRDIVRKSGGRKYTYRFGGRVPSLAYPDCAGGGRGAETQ
The settings on record: protein: recombinant; tags: N-terminal GST; dsDNA, one strand shown. Put shortly:
as §1

The target of experiment [8] is T5, ELF3 (Homo sapiens, UniProt P78545 1-371).
T5 sequence: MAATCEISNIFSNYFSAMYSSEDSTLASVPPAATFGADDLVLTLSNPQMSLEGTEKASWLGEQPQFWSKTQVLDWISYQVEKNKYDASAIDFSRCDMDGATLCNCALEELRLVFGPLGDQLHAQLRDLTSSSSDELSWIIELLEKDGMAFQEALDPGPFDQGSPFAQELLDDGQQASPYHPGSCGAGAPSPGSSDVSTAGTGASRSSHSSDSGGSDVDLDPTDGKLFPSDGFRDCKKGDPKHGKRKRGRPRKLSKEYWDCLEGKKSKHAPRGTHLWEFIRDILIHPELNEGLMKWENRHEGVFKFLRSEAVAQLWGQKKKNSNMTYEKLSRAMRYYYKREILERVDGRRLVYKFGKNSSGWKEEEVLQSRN
Conditions: protein: recombinant; tags: N-terminal GST; dsDNA, one strand shown. Put shortly: as §1

For experiment [9], the target named is CRX (Homo sapiens, UniProt O43186 1-299). Conditions: protein: recombinant; tags: N-terminal GST; dsDNA, one strand shown. The method, boiled down: as §1
The target of experiment [10] is ETV1 (Homo sapiens, UniProt P50549 1-477). Conditions: protein: recombinant; tags: N-terminal GST; dsDNA, one strand shown. Put shortly:
as §1

The target of experiment [11] is T6, ERF (Homo sapiens, UniProt P50548 1-548).
T6 sequence: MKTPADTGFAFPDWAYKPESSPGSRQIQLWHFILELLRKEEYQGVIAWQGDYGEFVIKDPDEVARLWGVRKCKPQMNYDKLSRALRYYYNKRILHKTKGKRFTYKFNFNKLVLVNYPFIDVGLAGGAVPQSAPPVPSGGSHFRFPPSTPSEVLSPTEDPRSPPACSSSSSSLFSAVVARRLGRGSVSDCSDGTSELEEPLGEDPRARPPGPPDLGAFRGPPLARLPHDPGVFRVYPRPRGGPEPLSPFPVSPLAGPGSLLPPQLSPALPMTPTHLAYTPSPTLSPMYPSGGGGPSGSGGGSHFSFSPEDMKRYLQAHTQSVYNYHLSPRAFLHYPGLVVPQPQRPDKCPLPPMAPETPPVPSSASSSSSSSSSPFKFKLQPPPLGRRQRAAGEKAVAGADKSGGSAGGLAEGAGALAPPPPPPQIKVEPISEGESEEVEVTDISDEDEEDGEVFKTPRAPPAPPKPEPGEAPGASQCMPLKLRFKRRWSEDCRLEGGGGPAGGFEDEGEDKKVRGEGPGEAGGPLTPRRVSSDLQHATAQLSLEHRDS
Conditions: protein: recombinant; tags: N-terminal GST; dsDNA, one strand shown. Put shortly: as §1

The target of experiment [12] is T7, ETV3L (Homo sapiens, UniProt Q6ZN32 1-361).
T7 sequence: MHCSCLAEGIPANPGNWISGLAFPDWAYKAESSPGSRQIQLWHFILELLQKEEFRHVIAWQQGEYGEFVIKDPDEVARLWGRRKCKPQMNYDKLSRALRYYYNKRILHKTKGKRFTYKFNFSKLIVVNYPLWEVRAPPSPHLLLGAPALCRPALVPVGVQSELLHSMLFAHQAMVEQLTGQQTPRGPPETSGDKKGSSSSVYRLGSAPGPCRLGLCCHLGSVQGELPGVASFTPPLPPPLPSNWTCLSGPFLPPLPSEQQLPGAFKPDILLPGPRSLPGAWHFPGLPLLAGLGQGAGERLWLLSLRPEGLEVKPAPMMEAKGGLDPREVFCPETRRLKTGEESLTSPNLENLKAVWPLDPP
The settings on record: protein: recombinant; tags: N-terminal GST; dsDNA, one strand shown. The method, boiled down: as §1

Experiment [13] addresses T8, ETS2 (Homo sapiens, UniProt P15036 1-469).
T8 sequence: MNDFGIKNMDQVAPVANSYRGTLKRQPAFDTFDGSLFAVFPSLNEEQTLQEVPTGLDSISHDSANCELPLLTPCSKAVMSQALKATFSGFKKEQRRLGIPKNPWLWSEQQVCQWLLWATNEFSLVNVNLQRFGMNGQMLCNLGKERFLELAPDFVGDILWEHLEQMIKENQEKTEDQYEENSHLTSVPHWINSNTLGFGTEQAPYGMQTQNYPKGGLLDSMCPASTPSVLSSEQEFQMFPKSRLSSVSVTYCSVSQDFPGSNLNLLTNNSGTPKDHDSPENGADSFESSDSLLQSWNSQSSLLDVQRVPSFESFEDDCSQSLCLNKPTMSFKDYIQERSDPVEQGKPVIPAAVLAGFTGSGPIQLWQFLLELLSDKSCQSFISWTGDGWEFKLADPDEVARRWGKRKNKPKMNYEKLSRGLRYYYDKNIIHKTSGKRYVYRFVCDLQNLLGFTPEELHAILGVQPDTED
Conditions: protein: recombinant; tags: N-terminal GST; dsDNA, one strand shown. The method, boiled down:
as §1

For experiment [14], the target named is T9, SPDEF (Homo sapiens, UniProt O95238 1-335).
T9 sequence: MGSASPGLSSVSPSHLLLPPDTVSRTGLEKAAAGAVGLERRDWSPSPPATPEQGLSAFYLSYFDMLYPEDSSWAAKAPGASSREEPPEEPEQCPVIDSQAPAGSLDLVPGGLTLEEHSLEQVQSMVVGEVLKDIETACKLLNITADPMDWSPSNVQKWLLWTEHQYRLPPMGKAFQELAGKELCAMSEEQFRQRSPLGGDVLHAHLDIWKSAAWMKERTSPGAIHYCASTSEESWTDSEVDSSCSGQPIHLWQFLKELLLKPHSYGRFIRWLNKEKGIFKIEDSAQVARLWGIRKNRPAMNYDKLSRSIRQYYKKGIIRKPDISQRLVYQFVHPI
Conditions: protein: recombinant; tags: N-terminal GST; dsDNA, one strand shown. The method, boiled down: as §1

The target in experiment [15] is T10, ETV7 (Homo sapiens, UniProt Q9Y603 1-341).
T10 sequence: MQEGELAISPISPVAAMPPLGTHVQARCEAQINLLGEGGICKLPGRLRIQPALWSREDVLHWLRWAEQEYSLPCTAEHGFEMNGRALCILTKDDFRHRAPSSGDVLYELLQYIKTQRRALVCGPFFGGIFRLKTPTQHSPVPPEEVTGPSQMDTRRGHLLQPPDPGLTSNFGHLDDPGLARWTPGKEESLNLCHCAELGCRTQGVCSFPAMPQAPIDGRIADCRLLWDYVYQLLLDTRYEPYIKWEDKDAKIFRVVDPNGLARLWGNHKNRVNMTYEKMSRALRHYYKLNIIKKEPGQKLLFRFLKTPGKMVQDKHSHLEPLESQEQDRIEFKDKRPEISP
Conditions: protein: recombinant; tags: N-terminal GST; dsDNA, one strand shown. The method, boiled down: as §1

Experiment [16] concerns the target T11, ELF5 (Homo sapiens, UniProt Q9UKW6-2 1-255).
T11 sequence: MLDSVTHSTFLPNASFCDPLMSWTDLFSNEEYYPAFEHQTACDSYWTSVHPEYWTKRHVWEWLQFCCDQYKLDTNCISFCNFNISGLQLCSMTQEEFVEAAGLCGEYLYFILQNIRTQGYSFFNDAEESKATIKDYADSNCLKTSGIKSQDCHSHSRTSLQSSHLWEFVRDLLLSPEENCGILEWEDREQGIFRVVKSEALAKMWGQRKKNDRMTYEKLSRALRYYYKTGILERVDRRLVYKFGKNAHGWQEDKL
Conditions: protein: recombinant; tags: N-terminal GST; dsDNA, one strand shown. The method, boiled down:
as §1

For experiment [17], the target named is T12, ETV3 (Homo sapiens, UniProt P41162-2 1-143).
T12 sequence: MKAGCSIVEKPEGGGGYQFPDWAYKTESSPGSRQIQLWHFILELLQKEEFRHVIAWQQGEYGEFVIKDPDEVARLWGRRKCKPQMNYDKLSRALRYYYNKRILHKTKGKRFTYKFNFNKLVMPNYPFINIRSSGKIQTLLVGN
The settings on record: protein: recombinant; tags: N-terminal GST; dsDNA, one strand shown. The method, boiled down: as §1

The target in experiment [18] is ETV6 (Homo sapiens, UniProt P41212 1-452). Conditions: protein: recombinant; tags: N-terminal GST; dsDNA, one strand shown. Put shortly: as §1
ETV6, sequence (P41212 whole entry): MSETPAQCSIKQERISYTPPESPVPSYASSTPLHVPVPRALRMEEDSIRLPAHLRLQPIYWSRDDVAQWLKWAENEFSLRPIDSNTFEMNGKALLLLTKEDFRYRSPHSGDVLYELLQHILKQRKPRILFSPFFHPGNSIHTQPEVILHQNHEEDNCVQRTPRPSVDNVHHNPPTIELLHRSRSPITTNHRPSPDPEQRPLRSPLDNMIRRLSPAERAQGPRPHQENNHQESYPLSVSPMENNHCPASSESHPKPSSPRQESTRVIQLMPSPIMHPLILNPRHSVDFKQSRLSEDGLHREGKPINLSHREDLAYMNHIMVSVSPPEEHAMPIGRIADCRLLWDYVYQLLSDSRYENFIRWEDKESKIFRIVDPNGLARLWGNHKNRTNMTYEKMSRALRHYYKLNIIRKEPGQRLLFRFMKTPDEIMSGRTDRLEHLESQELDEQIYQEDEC

HSF1, sequence (Q00613 whole entry): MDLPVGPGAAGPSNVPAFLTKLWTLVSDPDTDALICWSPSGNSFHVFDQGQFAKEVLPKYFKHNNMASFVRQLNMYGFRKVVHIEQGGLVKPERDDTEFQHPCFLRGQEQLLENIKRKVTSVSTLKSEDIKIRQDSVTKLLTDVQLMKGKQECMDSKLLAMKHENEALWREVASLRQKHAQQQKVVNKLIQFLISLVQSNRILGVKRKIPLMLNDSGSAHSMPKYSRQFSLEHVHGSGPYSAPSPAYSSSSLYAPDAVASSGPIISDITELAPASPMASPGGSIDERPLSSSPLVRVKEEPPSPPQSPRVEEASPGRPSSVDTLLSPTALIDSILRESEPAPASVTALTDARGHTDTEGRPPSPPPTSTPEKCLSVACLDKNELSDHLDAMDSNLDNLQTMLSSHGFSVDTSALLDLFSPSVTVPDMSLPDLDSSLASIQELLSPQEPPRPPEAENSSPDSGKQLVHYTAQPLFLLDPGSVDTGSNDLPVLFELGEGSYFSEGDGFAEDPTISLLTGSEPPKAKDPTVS
ETV1, sequence (P50549 whole entry): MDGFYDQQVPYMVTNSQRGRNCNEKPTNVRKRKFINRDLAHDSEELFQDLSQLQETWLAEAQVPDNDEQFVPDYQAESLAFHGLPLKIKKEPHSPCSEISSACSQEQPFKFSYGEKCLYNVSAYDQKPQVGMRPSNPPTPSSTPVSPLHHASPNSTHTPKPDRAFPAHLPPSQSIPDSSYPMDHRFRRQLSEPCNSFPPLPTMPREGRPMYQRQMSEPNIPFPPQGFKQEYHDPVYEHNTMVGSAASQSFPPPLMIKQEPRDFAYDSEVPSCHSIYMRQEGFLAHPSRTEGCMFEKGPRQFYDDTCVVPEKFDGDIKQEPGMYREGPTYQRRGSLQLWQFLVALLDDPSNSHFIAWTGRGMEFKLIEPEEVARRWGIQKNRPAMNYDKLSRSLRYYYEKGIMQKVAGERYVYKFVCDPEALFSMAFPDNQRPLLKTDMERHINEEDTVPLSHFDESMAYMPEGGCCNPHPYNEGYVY
ELF4, sequence (Q99607 whole entry): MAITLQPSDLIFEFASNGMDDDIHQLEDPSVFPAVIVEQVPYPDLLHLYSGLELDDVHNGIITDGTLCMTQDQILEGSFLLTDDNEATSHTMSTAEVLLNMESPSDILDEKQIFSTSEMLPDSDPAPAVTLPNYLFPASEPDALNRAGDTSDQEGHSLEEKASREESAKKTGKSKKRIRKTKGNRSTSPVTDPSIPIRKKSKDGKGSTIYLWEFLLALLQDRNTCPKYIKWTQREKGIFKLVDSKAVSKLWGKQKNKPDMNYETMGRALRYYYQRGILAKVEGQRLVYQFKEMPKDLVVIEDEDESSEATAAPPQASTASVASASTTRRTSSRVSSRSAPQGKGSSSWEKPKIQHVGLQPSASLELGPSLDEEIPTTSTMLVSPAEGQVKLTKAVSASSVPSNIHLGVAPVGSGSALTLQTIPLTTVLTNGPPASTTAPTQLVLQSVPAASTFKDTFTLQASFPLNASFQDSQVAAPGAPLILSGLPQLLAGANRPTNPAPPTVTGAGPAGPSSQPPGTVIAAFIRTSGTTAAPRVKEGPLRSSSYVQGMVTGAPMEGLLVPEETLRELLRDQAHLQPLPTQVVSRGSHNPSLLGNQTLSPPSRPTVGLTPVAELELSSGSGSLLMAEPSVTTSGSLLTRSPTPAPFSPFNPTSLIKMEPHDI
ETV5, sequence (P41161 whole entry): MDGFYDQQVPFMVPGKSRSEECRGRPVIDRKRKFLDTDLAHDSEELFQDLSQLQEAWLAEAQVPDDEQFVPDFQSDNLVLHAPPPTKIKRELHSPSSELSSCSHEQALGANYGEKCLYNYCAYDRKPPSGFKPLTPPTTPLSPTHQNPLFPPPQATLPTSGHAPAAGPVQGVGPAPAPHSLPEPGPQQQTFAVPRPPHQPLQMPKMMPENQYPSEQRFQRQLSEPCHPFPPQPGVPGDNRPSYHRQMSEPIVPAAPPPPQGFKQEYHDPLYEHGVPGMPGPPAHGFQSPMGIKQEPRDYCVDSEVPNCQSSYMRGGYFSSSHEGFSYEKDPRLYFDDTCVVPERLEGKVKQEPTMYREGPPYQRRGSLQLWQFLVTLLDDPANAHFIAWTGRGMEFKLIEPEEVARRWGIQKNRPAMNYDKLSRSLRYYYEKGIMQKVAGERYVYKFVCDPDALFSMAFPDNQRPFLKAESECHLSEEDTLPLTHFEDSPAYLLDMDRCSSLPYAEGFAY
CRX, sequence (O43186 whole entry): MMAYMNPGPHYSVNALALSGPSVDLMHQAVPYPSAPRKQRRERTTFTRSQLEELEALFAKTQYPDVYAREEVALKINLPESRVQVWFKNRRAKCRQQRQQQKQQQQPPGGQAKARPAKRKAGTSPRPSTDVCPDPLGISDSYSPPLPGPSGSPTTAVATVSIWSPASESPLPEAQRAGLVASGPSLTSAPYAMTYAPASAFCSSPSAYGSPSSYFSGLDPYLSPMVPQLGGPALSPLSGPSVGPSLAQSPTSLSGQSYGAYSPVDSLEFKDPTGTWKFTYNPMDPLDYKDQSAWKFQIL

Regarding AACCTA, the binding signal is 1.08 fold enrichment (6-mer frequency, TF over GST control) in experiment [1]; 1.03 fold enrichment (6-mer frequency, TF over GST control) in experiment [2]; 1.18 fold enrichment (6-mer frequency, TF over GST control) in [3]; 1.03 fold enrichment (6-mer frequency, TF over GST control) in experiment [4]; 1.15 fold enrichment (6-mer frequency, TF over GST control) in [5]; 1.07 fold enrichment (6-mer frequency, TF over GST control) in experiment [6]. In addition, the binding signal in [7] is 1.27 fold enrichment (6-mer frequency, TF over GST control); in experiment [8] it was 1.16 fold enrichment (6-mer frequency, TF over GST control); in experiment [9] it was 1.2 fold enrichment (6-mer frequency, TF over GST control); in [10], 1.1 fold enrichment (6-mer frequency, TF over GST control); in experiment [11], 1.03 fold enrichment (6-mer frequency, TF over GST control); in [12], 1.05 fold enrichment (6-mer frequency, TF over GST control). Further, the binding signal was 1.11 fold enrichment (6-mer frequency, TF over GST control) in experiment [13]; 1.08 fold enrichment (6-mer frequency, TF over GST control) in experiment [14]; 1.03 fold enrichment (6-mer frequency, TF over GST control) in experiment [15]; 1.07 fold enrichment (6-mer frequency, TF over GST control) in [16]; 1.07 fold enrichment (6-mer frequency, TF over GST control) in experiment [17]; 1.1 fold enrichment (6-mer frequency, TF over GST control) in experiment [18].
